ChEMBL document CHEMBL4513216, “Probing the Open Global Health Chemical Diversity Library for Multistage-Active Starting Points for Next-Generation Antimalarials” (ACS Infect Dis, 2020)
Hit rate of the full screen: of about 69,000 compounds, about 8,600 (12%) showed an effect of 50% or more. This is one part of a sample in which strong results are shown more often than they occur.

The compounds below were run on Plasmodium berghei (assay: Screen against P. berghei liver stage (PbLuc), transformed with Luciferase, at 10uM). Settings: tested at 10 uM.
Type: functional, HepG2
With `CSc1ccc(NC(=O)Cn2cc(N)cn2)cc1` the INHIBITION was -15%. `Cc1ccc(CC(=O)N2CCOCC2c2c(C)n[nH]c2C)cc1` (stereo unspecified) gave an INHIBITION of 67.5%. `c1cncc(CN2CCC(c3ccnc4nccn34)C2)c1` (stereo unspecified) gave an INHIBITION of 19.99%. `COC(=O)CCN1CCC(NC(=O)OC(C)(C)C)CC1` showed an INHIBITION of 50.2%. Compound `Cc1ccc(CN(CCCN2CCOCC2)Cc2[nH]cnc2C)o1` has an INHIBITION of -18.9%. Compound `CC(C)N1CCC(c2cccc(C(=O)N(C)C)n2)CC1` has an INHIBITION of -7.66%. Work on `CC(Cn1cccn1)NCc1ccc(OCc2ccncc2)cc1` (stereo unspecified) yielded an INHIBITION of 56.4%. In the case of `COC(=O)c1cc(C)nc(N2CCN(Cc3ccn(C(C)C)c3)CC2)n1`, the INHIBITION is reported as 24.2%. `CCc1nnc(CN(CC)C(=O)C2CC(=O)N(Cc3cccnc3)C2)o1` (stereo unspecified) was tested, and the INHIBITION was 23.5%. Work on `Cc1cnc(-c2nc(C3CCN(C(=O)Cc4ccsc4)CC3)no2)cn1` yielded an INHIBITION of 2.71%. `O=C(C1CCN(c2cccnn2)C1)N1CCOCC1` (stereo unspecified) was tested, and the INHIBITION was 18.3%. `CC(C)n1nccc1NC(=O)CN1CCc2sccc2C1` was tested, and the INHIBITION was 49.3%. `CC(OCC1CC1)C(=O)Nc1ncn(CC(=O)N2CCCCCC2)n1` (stereo unspecified) gave an INHIBITION of 51.7%. Compound `Cc1cc(C(=O)N2CCN(C)CC2)nn1CC(=O)NCc1ccccn1` has an INHIBITION of 1.95%. `O=C(N1CCCC1)N1CCCC(c2nccn2Cc2ccncc2)C1` (stereo unspecified) was tested, and the INHIBITION was -14.6%. Compound `COc1cccc(COCC(=O)N2CCCCCC2)c1` has an INHIBITION of -51.075%. With `Cc1ccc(CN2CC(C(=O)Nc3ccccc3)C3(CCOCC3)C2)o1` (stereo unspecified) the INHIBITION was -24.9%. `CNc1ccc(C2CN(c3nc(C)cc(C)n3)CCO2)nc1` (stereo unspecified) showed an INHIBITION of -7.9%. `O=C(NCCN1CCCCC1=O)C1CCC(=O)N(C2CCCC2)C1` (stereo unspecified) showed an INHIBITION of 55.6%. Work on `COc1ccc(NC(=O)Nc2c(O)c3ccccc3oc2=O)cc1` yielded an INHIBITION of 33.6%. Compound `Cc1cc(C(=O)N2CCCC(n3cncn3)C2)c(C)n1CC1CC1` (stereo unspecified) has an INHIBITION of -41.6%. Work on `COc1ccc(C(=O)N2C[C@@H](c3ccccc3)[C@@H]3NCCCC[C@@H]32)cc1` yielded an INHIBITION of 15.9%. `O=C(NCCCn1cccn1)c1nc2ccccc2[nH]1` was tested, and the INHIBITION was 15.7%. `CN(CCc1ccccn1)C(=O)CCC1CCCN(S(C)(=O)=O)C1` (stereo unspecified) showed an INHIBITION of 15.3%. With `Cc1cnc(N2CCC3(CC2)CC3C(=O)NCC2CC2)nc1` (stereo unspecified) the INHIBITION was 16.9%. `Cc1ccc(OCCN2CCCC(c3cc(C(N)=O)[nH]n3)C2)cc1` (stereo unspecified) gave an INHIBITION of 15.3%. `O=C(NCCCN1CCOCC1)c1cc(-c2ccco2)[nH]n1` gave an INHIBITION of -26.5%. In the case of `O=C(Cc1ccc2c(c1)OCO2)N1CCCN(c2ccccc2)CC1`, the INHIBITION is reported as 11.8%. For `Cc1cn(CC(=O)N(C)Cc2cccc3ncccc23)c(=O)[nH]c1=O`, the INHIBITION was -12.8%. `CC(C(=O)N(C)Cc1noc(C2CCC2)n1)N1CCc2ccccc2C1` (stereo unspecified) was tested, and the INHIBITION was 25.8%. Work on `Cc1cc(N)nc(SC2CCCN(Cc3ccccc3)C2=O)n1` (stereo unspecified) yielded an INHIBITION of 26.8%. Work on `N#Cc1ccc(N2CCC(NS(=O)(=O)c3cccs3)CC2)c(F)c1` yielded an INHIBITION of 20.9%. Compound `Cc1ncsc1CCNC(=O)Cn1nc(C)n(Cc2ccccc2)c1=O` has an INHIBITION of -171%. `O=C(NCc1cccs1)[C@@H]1CC[C@@H]2[C@@H](CCN2C2CCOCC2)O1` gave an INHIBITION of 27.6%. In the case of `COc1ncccc1CNC(=O)N(Cc1ccc(F)cc1F)C1CC1`, the INHIBITION is reported as 48.2%. For `C[C@@H]1CN(C2(C(=O)N3CCOCC3)Cc3ccccc3C2)C[C@H](C)O1`, the INHIBITION was 21%. `CCN1CCC2(CC1)CC(NCc1ccncc1)c1ccccc1O2` (stereo unspecified) showed an INHIBITION of 43.9%. `COCCn1cnnc1C1CCCN(c2cnccn2)C1` (stereo unspecified) gave an INHIBITION of 30.4%. Compound `CC(C1CC1)N(C)C(=O)c1ccc(-n2ncc(C#N)c2N)cc1` (stereo unspecified) has an INHIBITION of -61.4%. In the case of `COC(=O)CNC(=O)c1nc(Br)sc1C(C)C`, the INHIBITION is reported as 45.3%. Work on `COc1ccc(CNC(=O)N2CCN(C)[C@@H]3CS(=O)(=O)C[C@@H]32)cc1` yielded an INHIBITION of 0.891%. In the case of `Cc1ncsc1CN1C[C@@H](O)[C@](O)(CNC(=O)c2ccccn2)C1`, the INHIBITION is reported as 18.9%. For `COc1ccc(OCC(C)NS(C)(=O)=O)cc1` (stereo unspecified), the INHIBITION was 0.472%. `Cc1ncc(CN2CCCC(c3nc4ccccc4n3C(C)C)C2)s1` (stereo unspecified) showed an INHIBITION of -21.4%. With `CCC(Nc1nnnn1-c1ccccc1)C(=O)Nc1ccccc1C` (stereo unspecified) the INHIBITION was -19.1%. Work on `OCC1(CCOc2ccccc2)CCCN(c2ccc(Cl)cn2)C1` (stereo unspecified) yielded an INHIBITION of 83.3%. `O=C(OCC1CCCN(C(=O)c2ccccc2)C1)c1cscn1` (stereo unspecified) gave an INHIBITION of 10.6%. Work on `Cc1noc(C)c1CNCc1c(C(C)C)nn(C)c1N1CCOCC1` yielded an INHIBITION of 34.5%. `COCCCNC(=O)CN(C)Cc1ccc(F)cc1Cl` gave an INHIBITION of -102%. Work on `Cc1noc(C)c1C(=O)NCC(c1ccsc1)N(C)C` (stereo unspecified) yielded an INHIBITION of -38.7%. Work on `CC(C)CS(=O)(=O)N1C[C@@H]2C[C@H](C(=O)NCc3ccccc3)[C@H](C1)O2` yielded an INHIBITION of 9.48%. Compound `O=C(CCn1c(=O)oc2ccccc21)NCC(O)c1ccc(Cl)cc1` (stereo unspecified) has an INHIBITION of 18.2%. `COCCN1CCC(c2cncc(-c3ccccc3C)n2)CC1` gave an INHIBITION of 46%. `O=C(NCc1nnc2n1CCC2)N1CCC2(CCCCC2)CC1` gave an INHIBITION of 75.7%. `NC(=O)CC1CCCN(c2cncc(OCc3ccccc3)n2)C1` (stereo unspecified) showed an INHIBITION of 27.6%. `CCn1ncc2c1C(COCC1CC1)CN(c1ccc(C)nn1)C2` (stereo unspecified) showed an INHIBITION of 86.2%. In the case of `O=C(Nc1ccccc1)C1CCCN(c2cc(-n3cncn3)ncn2)C1` (stereo unspecified), the INHIBITION is reported as 50.2%. Work on `CCc1ccc(-c2c(C)c(-c3cnn(C)c3)nc(N)c2C#N)o1` yielded an INHIBITION of -7.7%. In the case of `Cc1cc(C)cc(-c2cccc(CC3(C(=O)O)CCOCC3)c2)c1`, the INHIBITION is reported as 38.7%. With `Cc1ccnc(NC(=O)C2CCCO2)c1` (stereo unspecified) the INHIBITION was 62.3%. With `CN(C)c1ccc(CNc2cncc(-n3cccn3)n2)cc1` the INHIBITION was 49.6%. `Cc1noc(C)c1CN1CCOCC12CCN(c1nccs1)CC2` gave an INHIBITION of 67.5%. For `Oc1nc(N2CCOCC2)nc2nccc(-c3ccccn3)c12`, the INHIBITION was -21.3%. `CCCNC(=O)c1cc2c([nH]c1=O)CC(c1cccs1)CC2=O` (stereo unspecified) was tested, and the INHIBITION was 41.8%. `COc1ccc(CCN2CCCC(CN(C)Cc3ccc(C)o3)C2)cc1` (stereo unspecified) gave an INHIBITION of 70.6%. Work on `COCCc1nnc(NC(=O)CSCc2ccccc2)o1` yielded an INHIBITION of 2.84%. With `O=C(NS(=O)(=O)c1cc(Cl)ccc1Cl)c1cccc2c1OCCO2` the INHIBITION was -31.3%. Work on `CS(=O)(=O)N1CCC(O)(Cn2c(C3CC3)nc3ccccc3c2=O)CC1` yielded an INHIBITION of 38.1%. `O=C(c1ccncc1)N1CCc2ncnc(C3CCOC3)c2CC1` (stereo unspecified) was tested, and the INHIBITION was 49.7%. Work on `Fc1ccccc1Cc1noc(CN2CCC(C3CCCCC3)C2)n1` (stereo unspecified) yielded an INHIBITION of 49.9%. `Cc1nnc([C@H]2C[C@H]3OCC[C@H]3N(S(=O)(=O)N(C)C)C2)o1` showed an INHIBITION of 54.1%.
